Active and inactive are the calls of the source. The calls were made as follows: active = hit-call score of the fitted dose curve at least 0.9, where 1 is the maximum; inactive = score below 0.9.

The text below walks through data of PubChem BioAssay (EPA / NIEHS).

This experiment is described as follows: CCTE_Mundy_HCI_Cortical_Synap_Neur_Matur_NeuriteSpotCountPerNeuron: CCTE's Synaptogenesis and Neurite Maturation Assay in rat cortical cells for Neurite Spot Count per Neuron Count, Mundy Lab (AID 2284215). As for the experimental part: CCTE_Mundy_HCI_Cortical_Synap&Neurite_Matur is a multiplexed, cell-based-readout assay that uses rat primary cortical cells with measurements taken at 288.33 hours after chemical dosing in a microplate: 96-well plate.CCTE_Mundy_HCI_Cortical_Synap_Neur_Matur_NeuriteSpotCountPerNeuron is one of eight components of the CCTE_Mundy_HCI_Cortical_Synap&Neurite_Matur assay. It measures synaptogenesis and neurite maturation related to number of neurite-associated synapses (synaptophysin puncta) per neuron using High Content Imaging of fluorescently labelled markers.[…] Using a type of morphology reporter, loss -of-signal activity can be used to understand developmental effects.
Cells are plated onto 96 well plates and allowed 2 hr for attachment to the substrate. At days in vitro (DIV) 5, Cytosine Arabinoside (AraC) is added to arrest glial cell growth. Chemicals are dosed and a media change is performed at DIV 7 of differentiation and is continued through DIV 12 when the experiment is terminated. Cells are fixed with […] and Hoechst Dye. Cells are stained using Millipore Mouse anti-MAP2MAB3418 (1:800) and Millipore Rabbit anti-Synaptophysinsc-1750 (1:250) primary antibodies and Alexa Fluor-488 goat anti-mouse and AlexaFluor-546 goat anti-rabbit secondary antibodies to label neuronal cell nuclei, synapses and neurites. A Cellomics ArrayScan VTi HCS Reader is used for automated image acquisition and analysis of neurite outgrowth.
With `CC(C)c1nn(C(=O)NC(C)(C)C)c(=O)n1N`, the call was inactive.
Still for that read-out and setting: the value for `O=C1CC2(CCCC2)CC(=O)N1CCCCN1CCN(c2ncccn2)CC1` was “inactive”.
Still for that read-out and setting: to `CCCCCC=C(C)C(CC)CCO` (stereo not given) belongs “inactive”.
The AC50 is the midpoint of the concentration-response curve, whichever way the signal moves. In the case of `C[C@@H]1CCO[C@H]2Cn3cc(C(=O)NCc4ccc(F)cc4F)c(=O)c(O)c3C(=O)N12`, the AC50 was 3.63 µM (active).
For the molecule `CN(C)CCCn1cc(C2=C(c3c[nH]c4ccccc34)C(=O)NC2=O)c2ccccc21`, the molecule was classed as inactive.
`F`: the molecule was classed as inactive.
Turning to `CCCCCC(C)(CC)C(=O)NC` (stereo not given), the molecule was called inactive.
The same measure, in the same setting: the value for `CCc1ccccc1` was “inactive”; that for `Cc1[nH]n(C)c(=O)c1C(=O)c1ccc(C(F)(F)F)cc1S(C)(=O)=O` was “inactive”.
For the molecule `[O]=[V]([OH])([OH])[OH]`, the AC50 is 11.6 µM (active).
`C[C@@H]1CC[C@@H](C(C)(C)O)[C@H](O)C1`: the result was inactive.
On to `BrC1CC(Br)CC(Br)CC(Br)CC(Br)CC(Br)C1` (stereo not given), for which the AC50 was 3.23 µM (active).
For `CC(=O)N[C@@H](CC(=O)O)C(=O)O`, the molecule was called inactive.
In the case of `CC(C)O`, the result was inactive.
Regarding `CC(CNC(=S)[S-])NC(=S)[S-].[Zn+2]` (stereo not given), the AC50 is 50 µM (active).
